Assay [1] can be described thus: A CellTox Green Cytotoxicity Assay to monitor cytotoxicity in HEK293 cells - 32 hour (AID 1224881). Further: nearly all actives have a fitted effect of over 40% in size. Further: potency means the concentration at half of the fitted maximal effect. Summed up: (§1)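 Nonlytic real-time cytotoxicity: HEK293 + CellTox Green reagent plated, 5 h preincubation, pintool compound addition (23 nL in DMSO), 37 C for 40 h, fluorescence measured at successive time points.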
Assay [2] can be described thus: A CellTox Green Cytotoxicity Assay to monitor cytotoxicity in HepG2 cells - 0 hour (AID 1224882). Further: nearly all actives have a fitted effect of over 35% in size. The essentials: (§2)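 Read-out is fluorescence of a cyanine dye excluded from live cells that stains DNA of dead HepG2 cells, with signal proportional to cytotoxicity. Plates were read at 0, 8, 16, 24, 32 and 40 h after compound addition.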
The nature of assay [3]: A CellTox Green Cytotoxicity Assay to monitor cytotoxicity in HepG2 cells - 32 hour (AID 1224883). Further: nearly all actives have a fitted effect of over 50% in size. Further: potency means the concentration at half of the fitted maximal effect. The essentials: as §2
The nature of assay [4]: qHTS RealTime-Glo MT Cell Viability Assay in HepG2 cells - 16 hour (AID 1224885). Further: nearly all actives have a fitted effect of over 50% in size. Further: potency means the concentration at half of the fitted maximal effect. Summed up:
(§3)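 Viability was tracked continuously by NanoLuc luminescence from prosubstrate reduced by living HepG2 cells, at successive time points over 40 h of compound exposure. Cells with reagent were preincubated 5 h at 37 °C before compound addition.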

Assay [5] in a line: qHTS RealTime-Glo MT Cell Viability Assay in HEK293 cells - 24 hour (AID 1224886). Further: nearly all actives have a fitted effect of over 50% in size. Further: potency means the concentration at half of the fitted maximal effect. The essentials:
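Viability tracked continuously by luminescence as live cells reduce a prosubstrate for NanoLuc; HEK293 cells preincubated 5 h, compound-treated at 37 C, and read at 0, 8, 16, 24, 32 and 40 h.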

Assay [6] is described as follows: qHTS RealTime-Glo MT Cell Viability Assay in HepG2 cells - 0 hour (AID 1224889). Further: nearly all actives have a fitted effect of over 50% in size. Summed up: as §3
In general terms: In qHTS, concentration-response curves come from the screen itself.

Assay [7] can be described thus: A CellTox Green Cytotoxicity Assay to monitor cytotoxicity in HepG2 cells - 8 hour (AID 1224890). Further: nearly all actives have a fitted effect of over 45% in size. The essentials:
as §2

A short description of assay [8]: qHTS assay to identify small molecule antagonists of the estrogen receptor alpha (ER-alpha) signaling pathway using the BG1 cell line in the presence of 0.1 nM 17-beta-estradiol - cell viability counter screen (AID 1259241). Further: nearly all actives have a fitted effect of over 40% in size. The essentials:
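Live-cell protease activity (CellTiter-Fluor fluorescence, 30 min) was read in the same wells after VM7Luc4E2 cells had been exposed to compounds with 0.1 nM 17beta-estradiol for 22 hr at 37C.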

Assay [9] in a line: qHTS assay to identify small molecule antagonists of the androgen receptor (AR) signaling pathway using the MDA cell line in the presence of 0.5 nM R1881 - cell viability counter screen (AID 1259242). Further: nearly all actives have a fitted effect of over 45% in size. Further: potency means the concentration at half of the fitted maximal effect. The essentials:
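Counter screen for cytotoxicity run in the same wells as the AR antagonist reporter screen: MDA-kb2 cells were treated 16 hr with test compounds and 0.5 nM R1881, then live-cell protease activity was measured by fluorescence.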

The nature of assay [10]: qHTS assay to identify small molecule phospholipidosis (PLD) inducers (AID 1259344; active means well fitted curve in the direction sought with a large enough effect; an effect the other way counts as inactive or inconclusive). The essentials:
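Fluorescent phospholipid staining (LipidTOX Red) measured by automated microscopy in fixed HepG2 cells after 24 h treatment; nuclei counterstained with Hoechst 33342; amiodarone as reference inducer.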

The nature of assay [11]: qHTS assay to identify small molecule HDAC inhibitors (AID 1259364). Further: top concentration of the series differs between compounds; nearly all actives have a fitted effect of over 45% in size. Summed up:
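Luminescence from a cell-permeant luminogenic class I/II HDAC substrate reports endogenous deacetylase activity in intact HCT-116 cells treated with compounds for 2 h.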

The nature of assay [12]: qHTS assay to identify small molecule HDAC inhibitors - cell viability counter screen (AID 1259365). Summed up: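 HCT-116 (wild type), 1,500 cells/well, overnight 37C/5% CO2; compound in DMSO 2hr; CellTiter-Glo 30min RT; luminescence read.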
Assay [13] can be described thus: qHTS assay to identify small molecule agonists of the sonic hedgehog signaling (Shh) pathway - cell viability counter screen (AID 1259366). Further: nearly all actives have a fitted effect of over 50% in size. Further: potency means the concentration at half of the fitted maximal effect. Summed up: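 CellTiter-Fluor fluorescence read-out, 1 hr at 37C, added after 23hr compound exposure. Cells: 3T3 Gli1-Luc, an NIH/3T3 clone with stably integrated Gli1-Luc reporter, plated 4hr before compound.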
A short description of assay [14]: qHTS assay to identify small molecule antagonists of the sonic hedgehog signaling (Shh) pathway - cell viability counter screen (AID 1259367). Further: nearly all actives have a fitted effect of over 55% in size. Further: potency means the concentration at half of the fitted maximal effect. The essentials: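 Using CellTiter-Fluor, viability of Gli1-Luc reporter 3T3 cells is read by fluorescence in the wells used for the Shh luciferase assay. Treatment lasts 23 hr with conditioned medium, then reagent 1 hr at 37C.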

A short description of assay [15]: qHTS assay to identify small molecule agonists of the sonic hedgehog signaling (Shh) pathway (AID 1259368; calls by dose curve;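 further: NIH/3T3-derived 3T3Gli1-Luc cells carrying a stable Gli1-driven firefly luciferase reporter; series mostly up to about 92 µM; nearly all actives have a fitted effect of over 15% in size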). Summed up: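 3T3Gli1-Luc (NIH/3T3 clone, stable Gli1-Luc); 4 hr pre-incubation, then cpd in DMSO 24 hr, 37 C/5% CO2; luciferase reagent 30 min RT; luminescence.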
A short description of assay [16]: A CellTox Green Cytotoxicity Assay to monitor cytotoxicity in HEK293 cells - 8 hour (AID 1224884). Further: nearly all actives have a fitted effect of over 35% in size. The essentials: as §1
Assay [17] can be described thus: qHTS RealTime-Glo MT Cell Viability Assay in HEK293 cells - 8 hour (AID 1224887). Further: nearly all actives have a fitted effect of over 50% in size. Further: potency means the concentration at half of the fitted maximal effect. The essentials: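 Cells were seeded together with NanoLuc luciferase and a prosubstrate that viable cells reduce to a luciferase substrate. After a 5 h incubation at 37 C/5% CO2, compounds were added and luminescence was measured repeatedly during 40 h of treatment.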
Assay [18] has as its target Androgen receptor (Homo sapiens) (UniProt P10275). Briefly: qHTS assay to identify small molecule antagonists of the androgen receptor (AR) signaling pathway using the MDA cell line in the presence of 0.5 nM R1881 (AID 1259243). Further: nearly all actives have a fitted effect of over 50% in size. The essentials:
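Luciferase luminescence is the read-out: compounds are tested for suppressing 0.5 nM R1881-driven MMTV reporter activity in MDA-kb2 cells after 16 hr at 37C.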

The nature of assay [19]: A CellTox Green Cytotoxicity Assay to monitor cytotoxicity in HEK293 cells - 16 hour (AID 1224888). Further: nearly all actives have a fitted effect of over 35% in size. The essentials:
as §1

In assay [20] the target is Estrogen receptor (Homo sapiens) (UniProt P03372). In words: qHTS assay to identify small molecule antagonists of the estrogen receptor alpha (ER-alpha) signaling pathway using the BG1 cell line in the presence of 0.1 nM 17-beta-estradiol (AID 1259244). Further: nearly all actives have a fitted effect of over 50% in size. Further: potency means the concentration at half of the fitted maximal effect. Summed up:
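Cells: VM7Luc4E2, endogenous ER-alpha, 4x ERE-luc stable. Pre-culture 5 d, phenol red-free, charcoal-stripped FBS. Plated 24 h, compound + E2 0.1 nM final, 22 h 37C/5% CO2. Readout ONE-Glo luminescence.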

Where “and” joins values, the source holds several entries; their conditions need not be identical. Identical values can stand only once. Inconclusive results are not listed. A structure can be active in one record and inactive in another. Calls of active or inactive are those of the source. Unless noted, the call rests on the fitted dose curve; in most records, active means well fitted curve in the direction sought with a large enough effect in the repeat runs; inconclusive means weak or mixed curves; inactive means no such curve, though single readings can be large; an effect the other way counts as inactive or inconclusive.

Chain of Estrogen receptor (Homo sapiens) (P03372 whole entry, looked up): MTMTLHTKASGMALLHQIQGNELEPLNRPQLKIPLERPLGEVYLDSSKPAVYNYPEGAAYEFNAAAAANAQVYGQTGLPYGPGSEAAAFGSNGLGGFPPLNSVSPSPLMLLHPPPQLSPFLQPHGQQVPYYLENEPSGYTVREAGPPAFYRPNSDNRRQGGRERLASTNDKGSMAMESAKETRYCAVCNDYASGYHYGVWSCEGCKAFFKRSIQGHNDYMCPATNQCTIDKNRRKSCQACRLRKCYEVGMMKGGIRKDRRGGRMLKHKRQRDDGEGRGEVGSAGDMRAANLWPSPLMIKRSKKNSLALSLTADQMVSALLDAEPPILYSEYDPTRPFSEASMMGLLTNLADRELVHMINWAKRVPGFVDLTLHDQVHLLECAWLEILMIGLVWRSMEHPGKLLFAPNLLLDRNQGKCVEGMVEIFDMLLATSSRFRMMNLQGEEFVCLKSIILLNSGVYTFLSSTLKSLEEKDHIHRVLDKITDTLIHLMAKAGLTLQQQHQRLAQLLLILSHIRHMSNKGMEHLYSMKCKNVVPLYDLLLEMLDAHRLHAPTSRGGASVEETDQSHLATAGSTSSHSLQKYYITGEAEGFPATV
Chain of Androgen receptor (Homo sapiens) (P10275 whole entry, looked up): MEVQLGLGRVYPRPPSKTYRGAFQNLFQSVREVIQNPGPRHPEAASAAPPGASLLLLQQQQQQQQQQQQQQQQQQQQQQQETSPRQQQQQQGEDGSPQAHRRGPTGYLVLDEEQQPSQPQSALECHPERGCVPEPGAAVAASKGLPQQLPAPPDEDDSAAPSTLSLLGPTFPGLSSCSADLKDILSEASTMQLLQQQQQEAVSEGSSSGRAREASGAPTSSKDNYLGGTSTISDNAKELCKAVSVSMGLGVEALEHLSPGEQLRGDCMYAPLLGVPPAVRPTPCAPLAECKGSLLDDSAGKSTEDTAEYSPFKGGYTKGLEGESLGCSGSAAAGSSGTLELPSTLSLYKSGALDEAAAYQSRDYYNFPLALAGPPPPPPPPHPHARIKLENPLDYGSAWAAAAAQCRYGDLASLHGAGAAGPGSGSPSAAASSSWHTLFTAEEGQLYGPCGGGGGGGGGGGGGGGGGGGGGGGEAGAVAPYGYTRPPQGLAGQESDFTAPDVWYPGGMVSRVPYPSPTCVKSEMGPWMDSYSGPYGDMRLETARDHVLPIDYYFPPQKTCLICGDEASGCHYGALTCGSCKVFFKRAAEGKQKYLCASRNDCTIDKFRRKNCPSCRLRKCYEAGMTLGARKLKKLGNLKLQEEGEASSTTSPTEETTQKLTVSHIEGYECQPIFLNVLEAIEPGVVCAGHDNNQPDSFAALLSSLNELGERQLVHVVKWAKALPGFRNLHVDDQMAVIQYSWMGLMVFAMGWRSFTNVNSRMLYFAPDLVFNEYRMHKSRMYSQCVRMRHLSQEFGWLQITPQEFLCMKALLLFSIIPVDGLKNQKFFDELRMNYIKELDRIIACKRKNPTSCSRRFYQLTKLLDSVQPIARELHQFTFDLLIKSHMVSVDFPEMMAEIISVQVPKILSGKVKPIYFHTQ

Regarding `C=CCN1CC[C@]23CCCC[C@H]2[C@H]1Cc1ccc(O)cc13`, the Potency entry in assay [1], in assay [3], in [4], in assay [5], in [7] and in assay [9] was “inactive” in each case. The Potency result in assay [10], in assay [11], in assay [13] and in assay [14] was “inactive” in each case. Also, the outcome in assay [2], in [6], in assay [8], in assay [12] and in assay [15] was inactive.

Consider `CC(C)N(Cc1ccccc1)C(=O)C(C)(C)C`, for which the Potency result in assay [1], in assay [16], in assay [4], in assay [5], in assay [17] and in [7] was “inactive” in each case. For the same compound, the Potency entry in [9], in assay [18], in assay [11], in assay [13] and in assay [14] was “inactive” each time. The outcome in assay [2], in [6], in assay [8], in assay [12] and in assay [15] was inactive.

In the case of `CC(C)NCC(O)c1ccc([N+](=O)[O-])cc1` (stereo not given), the Potency entry in [1], in assay [3], in [16], in [4], in assay [5] and in assay [17] was “inactive” throughout. The Potency entry in [19], in assay [7], in [9], in assay [11], in assay [13] and in assay [14] was “inactive” each time. Further, the call in [6], in assay [8], in [12] and in [15] was inactive.

Regarding `NC(=O)OCCCc1ccccc1`, the Potency result in assay [1], in assay [3], in [4], in assay [5], in [17] and in [7] was “inactive” in each case. Further, the Potency result in [9], in assay [20], in [11], in assay [13] and in assay [14] was “inactive” in each case. For the same compound, the call in [2], in assay [6], in assay [8], in assay [12] and in [15] was inactive.

In the case of `O=C1C2CC=CCC2C(=O)N1SC(Cl)(Cl)Cl` (stereo not given), the Potency is 21.5 µM (active) in assay [1]; “inactive and 9.61 µM (active)” in assay [3]; “inactive and 42.9 µM (active)” in assay [4]; 43.5 µM (active) and 3.41 µM (active) in [5]; 27.1 µM (active) in assay [17]; “inactive and 16.9 µM (active)” in assay [9]. For the same compound, the Potency entry in assay [20] is “inactive and 26.9 µM (active)”; in assay [13], “inactive and 13.5 µM (active)”; in [14] it was “inactive and 13.5 µM (active)”. Further, the Potency entry in assay [16], in assay [19], in assay [7] and in assay [11] was “inactive” each time. Besides, the compound was classed as inactive in assay [6], in assay [8], in [12] and in assay [15].

Consider `CCc1ccc(C2CCNCC2)cc1`, for which the Potency result in [1], in [3], in [16], in assay [4], in assay [5] and in assay [17] was “inactive” throughout. Besides, the Potency result in [19], in assay [7], in [9], in assay [18], in [20] and in [13] was “inactive” each time. For the same compound, the Potency entry in [14] was “inactive”. In addition, the call in assay [6], in assay [8], in [12] and in [15] was inactive.

`O=[N+]([O-])CCO`: the Potency entry in assay [1], in [16], in assay [4], in [5], in assay [17] and in assay [19] was “inactive” throughout. Further, the Potency result in assay [7], in [9], in assay [20], in assay [11], in [13] and in [14] was “inactive” in each case. Also, the result in assay [2], in assay [6], in assay [8] and in [12] was inactive.

As to `CCOC(=O)c1ncn2c1CN(C)C(=O)c1c(I)cccc1-2`, the Potency result in assay [1], in assay [3], in assay [16], in assay [4], in [5] and in [17] was “inactive” each time. Besides, the Potency entry in assay [19], in [7], in assay [9], in [20], in [10] and in [11] was “inactive” each time. Besides, the Potency result in [13] and in assay [14] was “inactive” each time. Also, the result in assay [6], in assay [8] and in [12] was inactive.

Source of the values: PubChem BioAssay (Tox21).
